# Assay outcomes (PubChem BioAssay)
# USP28 inh: human USP28 deubiquitinase inhibition | Q96RU2 | 3% of 47,000 active | inhibition, % at 25 µM | purified USP28, Ub-rhodamine cleavage fluorescence, 30 min
# USP17 inh: inhibitors of human USP17 deubiquitinase. purified USP17, Ub-rhodamine cleavage fluorescence, 3 h. inhibition, % at 50 µM. 6.5% of 47,000 active. AID 1645855
# USP30 inh: human USP30 deubiquitinase inhibition; inhibition, % at 25 µM; purified USP30, Ub-rhodamine cleavage fluorescence; 5.3% of 47,000 active; Q70CQ3
# Target sequence (Q70CQ3 whole entry, looked up): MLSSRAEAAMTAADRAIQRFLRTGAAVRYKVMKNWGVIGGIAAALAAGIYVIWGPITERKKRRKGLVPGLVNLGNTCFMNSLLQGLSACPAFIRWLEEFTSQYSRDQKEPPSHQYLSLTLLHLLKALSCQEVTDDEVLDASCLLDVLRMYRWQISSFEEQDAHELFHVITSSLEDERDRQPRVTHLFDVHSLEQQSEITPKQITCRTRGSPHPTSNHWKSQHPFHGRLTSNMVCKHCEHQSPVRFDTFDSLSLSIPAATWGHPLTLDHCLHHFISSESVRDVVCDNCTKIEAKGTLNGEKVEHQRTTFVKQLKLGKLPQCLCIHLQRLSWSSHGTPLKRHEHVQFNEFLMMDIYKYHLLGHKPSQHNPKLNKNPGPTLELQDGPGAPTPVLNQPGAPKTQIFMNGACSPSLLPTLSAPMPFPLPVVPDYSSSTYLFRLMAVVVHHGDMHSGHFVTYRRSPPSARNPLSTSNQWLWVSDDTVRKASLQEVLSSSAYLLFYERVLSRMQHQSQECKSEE
# USP10 inh: human USP10 deubiquitinase inhibition | AID 1645856 | purified USP10, Ub-rhodamine fluorescence, 60 min | 1.1% of 47,000 active | Q14694 | inhibition, % at 20 µM
# USP8 inh: blocks human USP8 ubiquitin-rhodamine cleavage; inhibition, % at 20 µM; 4.2% of 47,000 active; purified USP8, Ub-rhodamine cleavage fluorescence, 30 min
# Starred values were filed as active, the others as inactive; i = inactive; . = no result shown. An excerpt weighted towards active compounds, which were near 14% of everything screened. No stated cut-off is given here; in the data, active means inhibition above about 30%; inactive means the rest.
SMILES,USP28 inh,USP17 inh,USP30 inh,USP10 inh,USP8 inh
Cc1cc(O)c2c(c1)C(=O)c1cc(O)cc(O)c1C2=O,-86.1,1.9,-486.4,-0.4,-13.9
O=S(=O)(NC1CCCc2ccccc21)c1ccc(F)cc1 (centres undefined),18.8,13.1,33.8*,6.8,12.2
CC1Cn2c(cnc2C(F)(F)F)C(=O)N1CC(=O)NC1CCOCC1 (centres undefined),2.8,6.6,-29.2,0.0,4.8
COCCN1CCN(c2ccc3ccc(C(=O)N4CCOCC4)cn23)CC1,-69.6,-61.8,-249.5,-0.6,-14.2
O=C(Nc1sc2c(c1-c1nc3ccccc3[nH]1)CCCC2)c1ccccc1[N+](=O)[O-],-4.2,1.4,-16.3,8.3,31.9*
Cc1cccc(N2CCN(C(=O)CCn3c(=O)[nH]c4ccccc4c3=O)CC2)c1C,10.2,45.8*,35.6*,0.9,-13.2
O=C(Nc1nc2c(s1)CN(C(=O)/C=C/c1ccco1)CC2)c1cnccn1,2.1,-3.6,-106.9,-12.4,-81.1
COc1ccc(-n2ccc(=O)c(-c3nc(-c4ccccc4F)no3)n2)cc1OC,62.8*,0.1,-283.6,-5.8,45.1*
CC(=O)Nc1ccc(C2(C(=O)NCc3ccccc3C)CCC2)cc1,1.7,16.2,7.0,-0.2,9.0
Cc1ccc(-c2nc3nc(C)cc(N4CCC(C)CC4)n3n2)cc1,.,55.7*,.,-2.5,0.6
Cc1ccc(CN2C(=O)NC3(CCN(C(=O)COc4ccccc4)CC3)C2=O)cc1,5.4,14.2,20.7,1.6,18.5
COc1cccc(C2C(C(=O)Nc3ccc(F)cc3)=C(C)Nc3nc4ccccc4n32)c1 (centres undefined),13.6,9.7,25.2,0.0,13.9
COc1ccc(C(=O)Nc2cc(OC)c(NC(=O)CN3CCOCC3)cc2OC)cc1,-31.7,-4.8,-121.5,-4.9,58.2*
Cc1ccc(NC(=O)Cc2nc(-c3ccccn3)n[nH]2)cc1C,0.8,-28.9,-12.2,-9.3,-363.6
CC(=O)Nc1ccc(OCC(=O)N2CCN(c3cccc(C)c3)CC2)nc1,-18.4,-19.0,-62.9,-2.0,-9.2
O=C(CN1C(=O)c2ccccc2C1=O)Nc1nc(-c2ccc(Br)cc2)cs1,32.4*,7.0,46.9*,20.8,6.6
CC(=O)N1CCc2cc(S(=O)(=O)NCCC(=O)Nc3ccc(C)cc3C)ccc21,14.6,17.4,27.8,0.9,18.8
CC(Sc1nc2ccccc2[nH]1)C(=O)NCc1ccc2c(c1)OCO2 (centres undefined),3.4,-5.6,5.6,5.7,-9.8
Cc1cccc(C(=O)N[C@@H]2C(=O)Nc3c(c(C)nn3C)[C@H]2c2cccc(C(F)(F)F)c2)c1,2.9,-8.4,-17.3,-2.5,-22.1
COc1ccc(-c2noc(C3CCCN3C(=O)c3ccccc3)n2)cc1OC (centres undefined),-2.0,-3.8,-0.9,2.2,5.9
CCCCNc1cc(CCC)nc2nc(-c3cccnc3)nn12,-3.2,-11.2,1.1,2.1,-0.1
COc1ccc(Cn2c(=O)[nH]c3cc(C(=O)NCCCN4CCN(c5cccc(Cl)c5)CC4)ccc3c2=O)cc1,11.5,50.6*,46.2*,60.0*,83.0*
CC1(C)CC(=O)C2=C(C1)Nc1ccccc1N(C(=O)c1ccccc1)C2c1c(F)cccc1Cl (centres undefined),-8.2,-28.2,-87.3,-7.0,-17.7
CCOc1ccccc1NC(=O)CNc1cc(C(F)(F)F)ccc1N1CCOCC1,17.1,17.1,33.0*,1.8,25.8
O=C1CC(C(=O)N2CCCC2)CN1CCc1ccccc1 (centres undefined),.,6.0,.,-1.6,-2.6
SMILES,USP28 inh,USP17 inh,USP30 inh,USP10 inh,USP8 inh
COc1ccc(NC(=O)Cn2cnc3scc(-c4ccc(OC)cc4)c3c2=O)cc1,0.8,44.7*,-63.4,-4.1,-13.4
Cc1ccc(-c2csc(-c3nnn(-c4cccc(Cl)c4)c3N)n2)cc1,-0.8,-3.7,-15.6,0.6,42.4*
CCOc1ccc2[nH]c(=O)c(-c3nc4ccc(C)cn4c3NC3CCCCC3)cc2c1,-22.9,-7.1,-147.1,-7.0,-76.5
Cc1ccc(S(=O)(=O)CCC(=O)OCC(=O)c2cc(C)n(-c3ccc4c(c3)OCO4)c2C)cc1,17.7,41.1*,2.9,5.8,57.9*
COC(=O)c1c(C)nn(C)c1-c1ccno1,7.4,15.7,30.8*,0.7,14.0
Cc1noc(C)c1CN1CCOC2(CCCN(c3ncccc3F)C2)C1 (centres undefined),-191.2,-131.7,i,-5.2,-57.7
